Whole data set: some 1,500 compounds, median “Inhibition index” near 0.17, cut for the highest 2% near 1.3. This excerpt belongs to a sample that is enriched for the highest values.
system: SARS-CoV-2; assay: Inhibition of cell viability relative to arbidol control (inhibition index > 1 indicates higher activity) measured by fluorescence (OD590nm) in Vero E6 cells infected with SARS-CoV-2 (strain BavPat1) at MOI 0.002 after 72hrs; assay type: functional, Chlorocebus sabaeus, Vero C1008

SMILES	Inhibition index
CC12CC3CC(C)(C1)CC(N)(C3)C2.Cl [MEMANTINE HYDROCHLORIDE]	0.5095
Nc1cccc2c1C(=O)N(C1CCC(=O)NC1=O)C2=O (stereo not drawn) [POMALIDOMIDE]	-0.01474
Cc1cc(/C=C/c2ccc3cc(N(C)C)ccc3[n+]2C)c(C)n1-c1ccccc1.Cc1cc(/C=C/c2ccc3cc(N(C)C)ccc3[n+]2C)c(C)n1-c1ccccc1.O=C([O-])c1cc2ccccc2c(Cc2c(O)c(C(=O)[O-])cc3ccccc23)c1O [PYRVINIUM PAMOATE]	-0.3469
CCN1CCC[C@H]1CNC(=O)c1c(OC)ccc(Br)c1OC.Cl	0.3465
CC(CCc1ccccc1)NC(C)C(O)c1ccc(O)cc1 (stereo not drawn) [NYLIDRIN]	1.263
CC(C)NCC(O)COc1cccc2[nH]c3ccccc3c12 (stereo not drawn) [CARAZOLOL]	0.7194
C=C[C@H]1CN2CC[C@H]1C[C@@H]2[C@@H](O)c1ccnc2ccc(OC)cc12.Cl.O	1.411
CC[C@H](C)[C@H](NC(=O)[C@H](Cc1ccc(O)cc1)NC(=O)[C@@H](NC(=O)[C@H](CCCNC(=N)N)NC(=O)[C@@H](N)CC(=O)O)C(C)C)C(=O)N[C@@H](Cc1c[nH]cn1)C(=O)N1CCC[C@H]1C(=O)N[C@@H](Cc1ccccc1)C(=O)O.O=C(O)C(F)(F)F	0.4608
CN[C@@H]1[C@H](O)[C@H](NC)[C@H]2O[C@@]3(O)C(=O)C[C@@H](C)O[C@H]3O[C@@H]2[C@H]1O.Cl.Cl	0.1494
CC[C@H]1OC(=O)[C@H](C)[C@@H](O[C@H]2C[C@@](C)(OC)[C@@H](O)[C@H](C)O2)[C@H](C)[C@@H](O[C@@H]2O[C@H](C)C[C@H](N(C)C)[C@H]2O)[C@](C)(O)C[C@@H](C)C(=O)[C@H](C)[C@@H](O)[C@]1(C)O [ERYTHROMYCIN]	0.0005254
CC(=O)OCC(=O)[C@@]12OC(C)(C)O[C@@H]1C[C@H]1[C@@H]3C[C@H](F)C4=CC(=O)C=C[C@]4(C)[C@@]3(F)[C@@H](O)C[C@@]12C [FLUOCINONIDE]	0.2896
Clc1ccc(CCC(Cn2ccnc2)Sc2c(Cl)cccc2Cl)cc1.O=[N+]([O-])O (stereo not drawn) [BUTOCONAZOLE NITRATE]	-0.1062
CC(C)n1c(/C=C/[C@H](O)C[C@H](O)CC(=O)[O-])c(-c2ccc(F)cc2)c2ccccc21.[Na+]	-0.06663
CC(C)NCC(O)COc1ccc(CCOCC2CC2)cc1.Cl (stereo not drawn) [BETAXOLOL HYDROCHLORIDE]	0.6286
CC1(C)O[C@@H]2C[C@H]3[C@@H]4C[C@H](F)C5=CC(=O)C=C[C@]5(C)[C@H]4[C@@H](O)C[C@]3(C)[C@]2(C(=O)CO)O1 [FLUNISOLIDE]	0.0848
CN(C)CCOC(=O)C(c1ccccc1)C1(O)CCCC1.Cl (stereo not drawn) [CYCLOPENTOLATE HYDROCHLORIDE]	1.136
CC[N+](C)(CC)CCC[n+]1c(-c2ccccc2)c2cc(N)ccc2c2ccc(N)cc21.[I-].[I-] [PROPIDIUM]	0.2273
COc1cc(NC(C)CCCN)c2ncccc2c1.O=P(O)(O)O.O=P(O)(O)O (stereo not drawn) [PRIMAQUINE PHOSPHATE]	0.6817
C[C@]12COC(=O)C[C@@H]1CC[C@@H]1[C@@H]2CC[C@@]2(C)[C@H]1CC[C@]2(C)O [OXANDROLONE]	0.1105

SMILES	Inhibition index
CC[C@H]1OC(=O)[C@H](C)[C@@H](O[C@H]2C[C@@](C)(OC)[C@@H](O)[C@H](C)O2)[C@H](C)[C@@H](O[C@@H]2O[C@H](C)C[C@H](N(C)C)[C@H]2O)[C@](C)(O)C[C@@H](C)CN(C)[C@H](C)[C@@H](O)[C@]1(C)O [AZITHROMYCIN]	1.487
CC(=O)O[C@H]1C[C@@H]2CC[C@@H]3[C@H](CC[C@@]4(C)[C@H]3C[C@H]([N+]3(C)CCCCC3)[C@@H]4OC(C)=O)[C@@]2(C)C[C@@H]1[N+]1(C)CCCCC1.[Br-].[Br-] [PANCURONIUM BROMIDE]	0.06422
CN(C)N=Nc1[nH]cnc1C(N)=O	-0.0106
CCOC(=O)NNc1nncc2ccccc12.Cl [TODRALAZINE HYDROCHLORIDE]	-0.005099
C=CCOc1ccccc1OCC(O)CNC(C)C.Cl (stereo not drawn) [OXPRENOLOL HYDROCHLORIDE]	1.632
CC(=O)OCC(=O)[C@@]12N=C(C)O[C@@H]1C[C@H]1[C@@H]3CCC4=CC(=O)C=C[C@]4(C)[C@H]3[C@@H](O)C[C@@]12C [DEFLAZACORT]	0.4333
C=CC[C@]1(O)CC[C@H]2[C@@H]3CCC4=CC(=O)CCC4=C3C=C[C@@]21C [ALTRENOGEST]	0.8504
Cl.Cl.NCCc1cc[nH]n1	0.03591
CC(C)(C)NC[C@H](O)c1ccc(O)c(CO)c1.Cl [LEVALBUTEROL HYDROCHLORIDE]	1.311
CC1=C(/C=C/C(C)=C/C=C/C(C)=C\C(=O)O)C(C)(C)CCC1 [ISOTRETINOIN]	1.484
C[C@@H]1C[C@H]2[C@@H]3C[C@H](F)C4=CC(=O)C=C[C@]4(C)[C@@]3(Cl)[C@@H](O)C[C@]2(C)[C@H]1C(=O)COC(=O)C(C)(C)C [CLOCORTOLONE PIVALATE]	0.111
CC1(C)S[C@@H]2[C@H](NC(=O)[C@H](NC(=O)N3CCNC3=O)c3ccccc3)C(=O)N2[C@H]1C(=O)[O-].[Na+] [AZLOCILLIN SODIUM]	0.01854
CCC(=O)OC(OP(=O)(CCCCc1ccccc1)CC(=O)N1C[C@H](C2CCCCC2)C[C@H]1C(=O)O)C(C)C (stereo partly drawn)	1.038
CC(C)NCC(O)c1cc(O)cc(O)c1.CC(C)NCC(O)c1cc(O)cc(O)c1.O=S(=O)(O)O (stereo not drawn) [METAPROTERENOL SULFATE]	0.06285
CNC1(C)C2CCC(C2)C1(C)C.Cl (stereo not drawn) [MECAMYLAMINE HYDROCHLORIDE]	0.674
CC[C@H]1OC(=O)[C@H](C)[C@@H](O[C@H]2C[C@@](C)(OC)[C@@H](O)[C@H](C)O2)[C@H](C)[C@@H](O[C@@H]2O[C@H](C)C[C@H](N(C)C)[C@H]2O)[C@](C)(O)C[C@@H](C)[C@@H]2N[C@@H](COCCOC)O[C@H]([C@H]2C)[C@]1(C)O [DIRITHROMYCIN]	0.105
C=C1/C(=C\C=C2/CCC[C@]3(C)[C@@H]([C@H](C)CCCC(C)C)CC[C@@H]23)C[C@@H](O)C[C@@H]1O [ALFACALCIDOL]	-0.1396
C#C[C@]1(OC(C)=O)CC[C@H]2[C@@H]3CCC4=CC(=NO)CC[C@@H]4[C@H]3CC[C@@]21CC	-0.3327
CC[C@H]1OC(=O)[C@H](C)[C@@H](O[C@H]2C[C@@](C)(OC)[C@@H](O)[C@H](C)O2)[C@H](C)[C@@H](O[C@@H]2O[C@H](C)C[C@H](N(C)C)[C@H]2O)[C@](C)(OC)C[C@@H](C)C(=O)[C@H](C)[C@@H](O)[C@]1(C)O [CLARITHROMYCIN]	0.8598
